# GIRK2 activator = Activators of human GIRK2-containing channels; HEK293 GIRK2/NPY4 cells, thallium flux fluorescence; P48051; activation (% efficacy), % for hits at 75 µM; 34,000 tested, under 10 active;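 active = primary screen hit, no activity in plain HEK293 cells, and in GIRK2-only cells above 5% efficacy rising with concentration; inactive = the rest, including fluorescent compounds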;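 note: efficacy is normalized control-subtracted fluorescence 15 s after thallium addition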
# AMPAR-TARP mod = modulators of AMPA receptor GluA2-stargazin complexes; O88602+P19491; calls only at 30 µM; HEK293 GluA2+stargazin, membrane potential dye (FDSS), glutamate EC50; hits were called plate by plate, in both directions; hit rate 3.5% among 40,000;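 active = any of four per-well response measures lying three or more SD from its plate-wide compound average, in either direction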
# Target sequence (O88602 whole entry, looked up): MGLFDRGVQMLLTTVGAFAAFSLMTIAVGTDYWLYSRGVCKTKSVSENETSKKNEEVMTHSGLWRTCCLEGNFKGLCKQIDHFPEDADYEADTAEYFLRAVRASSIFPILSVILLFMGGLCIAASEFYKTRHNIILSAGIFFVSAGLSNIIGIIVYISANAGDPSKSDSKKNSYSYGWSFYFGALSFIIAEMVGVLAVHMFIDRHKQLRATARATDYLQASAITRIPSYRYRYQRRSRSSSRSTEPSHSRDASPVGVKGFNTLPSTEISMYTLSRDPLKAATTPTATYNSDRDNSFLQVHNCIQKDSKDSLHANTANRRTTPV
# Target sequence (P19491 whole entry, looked up): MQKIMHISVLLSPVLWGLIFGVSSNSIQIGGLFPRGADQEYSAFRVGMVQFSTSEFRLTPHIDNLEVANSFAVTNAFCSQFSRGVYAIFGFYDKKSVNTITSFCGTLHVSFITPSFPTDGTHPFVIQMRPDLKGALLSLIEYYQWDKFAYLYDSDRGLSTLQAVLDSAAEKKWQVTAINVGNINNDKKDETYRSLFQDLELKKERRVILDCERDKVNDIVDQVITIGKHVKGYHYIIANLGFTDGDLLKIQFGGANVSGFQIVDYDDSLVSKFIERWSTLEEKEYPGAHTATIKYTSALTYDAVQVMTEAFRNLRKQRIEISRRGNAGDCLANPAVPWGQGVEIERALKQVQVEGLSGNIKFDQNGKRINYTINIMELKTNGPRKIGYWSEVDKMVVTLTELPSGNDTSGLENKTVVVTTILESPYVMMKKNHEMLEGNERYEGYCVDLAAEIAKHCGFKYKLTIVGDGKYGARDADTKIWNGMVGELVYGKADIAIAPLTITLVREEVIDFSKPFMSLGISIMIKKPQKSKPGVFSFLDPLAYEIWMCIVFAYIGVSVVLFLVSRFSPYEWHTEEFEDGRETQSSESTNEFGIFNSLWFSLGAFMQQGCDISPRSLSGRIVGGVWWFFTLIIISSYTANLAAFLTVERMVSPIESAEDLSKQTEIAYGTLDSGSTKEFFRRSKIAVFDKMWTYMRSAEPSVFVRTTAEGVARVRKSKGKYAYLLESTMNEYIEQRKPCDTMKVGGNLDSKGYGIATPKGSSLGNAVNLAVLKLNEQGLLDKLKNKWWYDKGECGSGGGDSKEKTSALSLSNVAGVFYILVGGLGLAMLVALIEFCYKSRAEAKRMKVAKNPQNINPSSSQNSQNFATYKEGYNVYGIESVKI
# Calls only; - = inactive; . = not tested or not shown; + = active, no number. The full list was thinned out, with hits kept by preference.
SMILES,GIRK2 activator,AMPAR-TARP mod
Cc1ccc(NC(=O)C(=O)N2CCN(c3cccc(Cl)c3)CC2)c([N+](=O)[O-])c1,.,-
CN(C)C(CNC(=O)C(=O)NC1CCCC1)c1cccc2ccccc12 (stereo unspecified),-,.
COc1ccc(Cl)cc1NC(=O)C(=O)NCC(c1cccs1)N(C)C (stereo unspecified),-,+
Cc1ccc2nc(N(CCN3CCOCC3)C(=O)c3ccc([N+](=O)[O-])o3)sc2c1,.,+
COC(=O)c1sccc1S(=O)(=O)N(CC(=O)Nc1cc(C)ccc1C)c1ccc(Cl)cc1,-,-
COc1cc(S(=O)(=O)Nc2ccc(-c3cn4cccc(C)c4n3)cc2)c(OC)cc1C,.,+
CCc1ccc(OCCOCC(O)CN2CCN(Cc3ccc4c(c3)OCO4)CC2)cc1 (stereo unspecified),.,+
O=C(NCC(c1cccs1)N1CCOCC1)C1CCCCC1 (stereo unspecified),-,+
O=C(CSc1nc(=O)n(CCO)c2c1CCCC2)N1CCc2ccccc21,-,-
CC(C(=O)NCCc1cccs1)n1nnc2ccccc2c1=O (stereo unspecified),-,-
COc1ccc(S(=O)(=O)N(C)CCCC(=O)O)cc1N(C)S(=O)(=O)c1ccccc1,.,-
CCN(c1ccccc1)S(=O)(=O)c1ccc(C(=O)Nc2ccc(S(N)(=O)=O)cc2)cc1,.,-
O=C(/C=C1\SC(=O)N(CC(=O)Nc2cccc(C(F)(F)F)c2)C1=O)Nc1ccccc1,.,-
COc1ccc(NC(=O)C(=O)NCC(c2cccs2)N(C)C)c(OC)c1 (stereo unspecified),-,-
Cn1c(=O)c2cc(C(=O)NCCCN3CCOCC3)sc2n(C)c1=O,-,+
COc1ccc(OCC(=O)Nc2ccc3c(c2)N(C(=O)C(C)(C)C)CC3)cc1,-,-
Cc1ccc(-c2cc(C(F)F)n3ncc(C(=O)N4CCC(C)CC4)c3n2)cc1,.,+
CCC(CC)C(=O)NCCNc1ccc(Nc2cccc(C)n2)nn1,-,+
O=C(Nc1ccc([N+](=O)[O-])cc1)C(=O)N1CCN(c2ccc(F)cc2)CC1,.,+
COc1cc(OC)cc(C(=O)Oc2c(S(=O)(=O)c3ccccc3)c(C)nn2C(C)(C)C)c1,.,-
COc1ccccc1NC(=O)c1ccc(S(=O)(=O)N(C)C2CCCCC2)cc1,.,-
CCOC(=O)N1CCc2nc(NC(C)=O)sc2C1,-,-
CC(=O)Nc1cccc(NC(=O)C(=O)NCC2CCN(C)CC2)c1,-,-
CCCS(=O)(=O)N1CCCc2cc(NC(=O)NCCCc3ccccc3)ccc21,-,+
CCCS(=O)(=O)N1CCN=C1SCc1c(F)cccc1Cl,.,-
SMILES,GIRK2 activator,AMPAR-TARP mod
Nc1c(C(=O)N2CCCC2)nsc1C(=O)NCCc1ccccc1,-,-
Cc1ccc(S(=O)(=O)N2CCCc3ccc(NS(=O)(=O)c4ccc(F)cc4)cc32)cc1,-,+
COc1ccc(OC)c(-c2ccc(=O)n(Cc3ccc(Cl)cc3Cl)n2)c1,-,-
CC(C)N1CCC(CNC(=O)C(=O)NCc2ccc3c(c2)OCO3)CC1,-,-
CC(=O)c1ccc(C(=O)Nc2nnc(-c3cccs3)o2)cc1,.,-
CC(=O)c1sc(NC(=O)c2ccc(S(=O)(=O)C(C)C)cc2)nc1C,.,+
CCOc1ccc(C(=O)Nc2ccc3c(c2)CCC(=O)N3CC)cc1,.,-
COC(=O)C(C)n1c(C)cn2c3c(=O)n(C)c(=O)n(C)c3nc12 (stereo unspecified),-,+
O=C(c1cc2cc([N+](=O)[O-])ccc2s1)N(CCN1CCOCC1)c1nc2ccc(F)cc2s1,.,+
C=CCn1c(SCC(=O)NCC2CCCO2)nc2scc(-c3ccc(Cl)cc3)c2c1=O (stereo unspecified),-,-
COc1ccc(S(=O)(=O)CCC(=O)Nc2ccc(C)cc2C(=O)c2ccccc2)cc1,-,-
CC1=NN(c2ccccc2)C(=O)C1C(=O)c1cccc(F)c1 (stereo unspecified),-,+
CCOc1cccc2sc(N(Cc3ccccn3)C(=O)c3nn(C)cc3C)nc12,-,+
O=C(NCCOc1ccc2nnc(-c3ccccc3)n2n1)C1CCCC1,-,-
O=C(CCc1csc(NC(=O)c2ccc(Cl)cc2)n1)NCc1cccs1,-,-
CC1(C)Cc2cccc(OCC(=O)N3c4ccccc4CC3C(N)=O)c2O1 (stereo unspecified),-,-
CC(=O)Nc1cccc(NC(=O)C(=O)NCCCN(C)C)c1,.,+
COC(=O)c1c2c(nc3c1c(-c1ccco1)nn3C1CCS(=O)(=O)C1)CCC2 (stereo unspecified),-,.
Cc1cc(C)cc(OCC(O)Cn2c(C3CC(=O)N(Cc4ccccc4)C3)nc3ccccc32)c1 (stereo unspecified),-,-
O=C(NCc1ccc2c(c1)OCO2)C(=O)NCC1CCN(C(=O)c2ccncc2)CC1,-,+
Cc1nnc2ccc(N3CCN(C(=O)NCc4ccccc4)CC3)nn12,-,-
CC(C)C(=O)Nc1ccc(SCC(=O)Nc2ccc(Cl)c(Cl)c2)nn1,-,-
CCC(C)NC(=O)c1cc2cc(Br)cc(OC)c2oc1=O (stereo unspecified),-,-
Cc1ccc(OCC(=O)Nc2ccc3c(c2)CCCN3S(=O)(=O)c2ccc(C)cc2)cc1,.,-
COc1ccccc1CCNC(=O)Cn1nc(-c2cccc(Br)c2)ccc1=O,-,-
SMILES,GIRK2 activator,AMPAR-TARP mod
Cn1c(=O)c2cc(C(=O)NCc3ccccc3)sc2n(C)c1=O,-,-
NC(=O)C1CCN(C(=O)Cc2cc(-c3ccc(F)cc3)on2)CC1,-,-
O=S(=O)(NCC1COC2(CCCCC2)O1)c1ccc(Cl)cc1 (stereo unspecified),-,+
CN(C)CCCN1C(=O)C(=O)/C(=C(\O)c2ccc(S(=O)(=O)N(C)C)cc2)C1c1ccc(Cl)c(Cl)c1 (stereo unspecified),.,-
CCOc1cc(/C=C/c2ccc3cccc(O)c3n2)cc(Br)c1O,.,-
CC(C(=O)N1CCCC1)c1ccc([N+](=O)[O-])cc1 (stereo unspecified),.,-
Cc1cccc(C(=O)NCC2CCN(C3CCCC3)CC2)c1,-,.
CCOc1ccccc1CN1C(=O)C2(OCCCO2)c2ccccc21,.,-
COc1ccc([N+](=O)[O-])cc1NC(=O)c1ccc(S(=O)(=O)N(C)C2CCCC2)cc1,.,-
O=c1nc(SCc2ccc([N+](=O)[O-])cc2)c2c(n1CC1CCCO1)CCC2 (stereo unspecified),-,-
CCC(=O)Nc1ccc(N2CCCCC2=O)c(OC)c1,.,+
Cc1ccc(S(=O)(=O)CCCC(=O)N(Cc2cccnc2)c2nc3cc(C)c(C)cc3s2)cc1,-,-
CCOc1ccc(CC(=O)Nc2ccc3c(c2)CCCN3S(=O)(=O)c2ccc(C)cc2)cc1,.,+
CC(=O)c1sc2nc(-c3ccco3)c3c(c2c1N)CCCC3,.,+
O=C(NCCC(O)c1cccs1)C1(c2ccc(Cl)cc2)CCCC1 (stereo unspecified),-,+
Cc1ccsc1C(O)CNC(=O)Cc1ccccc1Cl (stereo unspecified),-,-
COc1ccc(NC(=O)Cn2c(=O)n(C(C)C)c(=O)c3nscc32)cc1OC,-,-
O=S(=O)(NCC(O)(c1ccco1)C1CC1)c1cc(F)ccc1F (stereo unspecified),-,-
O=S(=O)(NCC1COC2(CCCCC2)O1)c1cccc2ccccc12 (stereo unspecified),.,+
COc1ccc(CCNC(=O)C(=O)c2cn(CC(=O)N3CCOCC3)c3ccccc23)cc1,.,+
COc1ccc(S(=O)(=O)N2CCCc3cc(NS(=O)(=O)c4ccccc4)ccc32)cc1,.,-

# Assay outcomes deposited in PubChem by several laboratories.
